# Experimental data: PubChem BioAssay (NCATS)
# Records with an inconclusive call do not appear. The source made the active and inactive calls. Calls come from the whole dose curve; as a rule, active = well fitted inhibition curve with a large enough effect; inconclusive = small, poorly fitted or top-dose-only effect; inactive = flat fitted curve, though single readings scatter.
# Tests used:
# Test in all cases: qHTS profiling for inhibitors of Plasmodium falciparum proliferation (AID 504749); note: nearly all actives have a fitted effect of over 60% in size
# CP256 = conditions: P. falciparum in erythrocytes, SYBR Green DNA, 72 h
# Procedure, shortened: (§1)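 SYBR Green fluorescence of parasite DNA, read after lysis and overnight dark incubation, measured growth over 72 h in erythrocyte culture at 0.3% parasitemia and 2.5% hematocrit. Data normalised to DMSO and 0.29 uM artemisinin, with plate-drift correction.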
# CP268 = conditions: P. falciparum in erythrocytes, SYBR Green DNA, 72 h; series mostly up to 28.7 µM
# Procedure, shortened: as §1
# CP291 = conditions: P. falciparum in erythrocytes, SYBR Green DNA, 72 h; series mostly up to 28.7 µM
# Procedure, shortened: as §1
# CP315 = conditions: P. falciparum in erythrocytes, SYBR Green DNA, 72 h; series mostly up to 28.7 µM
# Procedure, shortened: as §1
# CP325 = conditions: P. falciparum in erythrocytes, SYBR Green DNA, 72 h; series mostly up to 28.7 µM
# Procedure, shortened: as §1
# CP329 = conditions: P. falciparum in erythrocytes, SYBR Green DNA, 72 h; series mostly up to 28.7 µM
# Procedure, shortened: as §1
# CP238 = conditions: P. falciparum in erythrocytes, SYBR Green DNA, 72 h; series mostly up to 28.7 µM
# Procedure, shortened: as §1
# CP247 = conditions: P. falciparum in erythrocytes, SYBR Green DNA, 72 h; series mostly up to 28.7 µM
# Procedure, shortened: as §1
# CP250 = conditions: P. falciparum in erythrocytes, SYBR Green DNA, 72 h; series mostly up to 28.7 µM
# Procedure, shortened: as §1
# CP252 = conditions: P. falciparum in erythrocytes, SYBR Green DNA, 72 h; series mostly up to 28.7 µM
# Procedure, shortened: as §1
# CP260 = conditions: P. falciparum in erythrocytes, SYBR Green DNA, 72 h; series mostly up to 28.7 µM
# Procedure, shortened: as §1
# CP265 = conditions: P. falciparum in erythrocytes, SYBR Green DNA, 72 h; series mostly up to 28.7 µM
# Procedure, shortened: as §1
# CP266 = conditions: P. falciparum in erythrocytes, SYBR Green DNA, 72 h; series mostly up to 28.7 µM
# Procedure, shortened: as §1
# CP269 = conditions: P. falciparum in erythrocytes, SYBR Green DNA, 72 h; series mostly up to 28.7 µM
# Procedure, shortened: as §1
# CP286 = conditions: P. falciparum in erythrocytes, SYBR Green DNA, 72 h; series mostly up to 28.7 µM
# Procedure, shortened: as §1
# CP297 = conditions: P. falciparum in erythrocytes, SYBR Green DNA, 72 h; series mostly up to 28.7 µM
# Procedure, shortened: as §1
# CP305 = conditions: P. falciparum in erythrocytes, SYBR Green DNA, 72 h; series mostly up to 28.7 µM
# Procedure, shortened: as §1
# CP335 = conditions: P. falciparum in erythrocytes, SYBR Green DNA, 72 h
# Procedure, shortened: as §1
# DFO2036 = conditions: P. falciparum in erythrocytes, SYBR Green DNA, 72 h; series mostly up to 28.7 µM
# Procedure, shortened: as §1
# CP262 = conditions: P. falciparum in erythrocytes, SYBR Green DNA, 72 h; series mostly up to 28.7 µM
# Procedure, shortened: as §1
# Potency is the fitted concentration of half-maximal effect.
SMILES,Potency (CP256),Potency (CP268),Potency (CP291),Potency (CP315),Potency (CP325),Potency (CP329),Potency (CP238),Potency (CP247),Potency (CP250),Potency (CP252),Potency (CP260),Potency (CP265),Potency (CP266),Potency (CP269),Potency (CP286),Potency (CP297),Potency (CP305),Potency (CP335),Potency (DFO2036),outcome (CP262)
COC1C(OC(=O)/C=C/C=C/C=C/C=C/C(=O)O)CCC2(CO2)C1C1(C)OC1CC=C(C)C (stereo not drawn),0.0708 µM (active),3.38 µM (active),8.49 µM (active),1.69 µM (active),7.57 µM (active),0.601 µM (active),–,–,–,–,–,–,–,–,–,–,–,–,–,–
C=CCNC1=C2C[C@@H](C)C[C@H](OC)[C@H](O)[C@@H](C)/C=C(\C)[C@H](OC(N)=O)[C@@H](OC)/C=C\C=C(/C)C(=O)NC(=CC1=O)C2=O,2.24 µM (active),5.36 µM (active),4.26 µM (active),3.79 µM (active),4.26 µM (active),4.26 µM (active),1.58 µM (active),2.24 µM (active),2.24 µM (active),1.78 µM (active),2.24 µM (active),2 µM (active),10.7 µM (active),1.69 µM (active),3.55 µM (active),1.69 µM (active),4.78 µM (active),1.69 µM (active),2 µM (active),–
CCCOc1ccc2nc(NC(=O)OC)sc2c1,–,inactive,inactive,inactive,inactive,inactive,inactive,inactive,inactive,inactive,inactive,inactive,inactive,inactive,inactive,inactive,inactive,–,inactive,inactive
